Data on five compounds can be found in PubChem BioAssay.

Inconclusive results are not listed. Active and inactive are the calls of the source.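 Rule for the calls, unless noted: active = inhibition above the screen-wide mean plus 3 SD, about 51%; inactive = the rest.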

For orientation: inhibition means the change of the read-out against control, counted positive when it falls.

A short description of test [1]: yeast TOR pathway RPL19A-GFP modulators, primary screen, cell-based, S. cerevisiae, multiplex flow cytometry (AID 1862; in the data active = percent of DMSO control GFP below about 86%;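 note: lower values mimic rapamycin by blocking the RPL19A rise seen in DMSO cells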). To be noted: S. cerevisiae RPL19A-GFP strain, flow cytometry fluorescence, 3 h; at 10 µM; stronger effect = lower value. (In flow cytometry, cells or beads pass a laser one at a time.)
The nature of test [2]: modulators of MEP2-GFP levels in yeast, primary screen, S. cerevisiae, multiplex flow cytometry (AID 1867;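 active = GFP response, as percent of the DMSO control, above the screen-wide mean plus 3 SD, about 139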;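 note: median GFP channel fluorescence of barcode-gated MEP2-GFP cells measured by flow cytometry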). To be noted: S. cerevisiae MEP2-GFP strain, 3 h, at 10 µM, stronger effect = higher value, 100% means same as DMSO wells.
Test [3] in a line: modulators of CIT2-GFP expression in yeast, primary screen, S. cerevisiae, GFP fusion, multiplex flow cytometry (AID 1870;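 active = percent response above a set limit, the screen-wide mean plus 3 SD, cut at about 130% in these data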;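 note: barcoded CIT2-GFP strain pooled with four other GFP strains with rapamycin as positive control; median GFP fluorescence per well over plate mean of DMSO wells so 100% = DMSO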). As to conditions: 3 h, at 10 µM, stronger effect = higher value.
A short description of test [4]: modulators of LAP4-GFP expression in yeast, primary screen, S. cerevisiae, multiplex flow cytometry (AID 1873;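 active = GFP signal, as percent of the solvent control, above the screen mean plus 3 SD, about 149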). As to conditions: 3 h, at 10 µM, stronger effect = higher value.
A short description of test [5]: modulators of AGP1-GFP expression in yeast TOR pathway, primary screen, cell-based, multiplex flow cytometry, S. cerevisiae (AID 1887;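 active = GFP signal above the screen-wide mean plus 3 SD, that is over about 124.5% of the solvent control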;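 note: AGP1-GFP fusion strain of S. cerevisiae within a five-strain barcoded multiplex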). As to conditions: 3 h, at 10 µM, stronger effect = higher value.
Test [6] can be described thus: inhibitors of CD8+ T cell-vesicle binding, pilot screen, LFA-1/ICAM-1 modulator project, MLPCN validation set, flow cytometry (AID 2523;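 active = response below a set limit, under 55% cells CD8-positive and vesicle-bound, and CD8 cells' 90th-percentile brightness under 279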;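 for vesicle binding response: mean PE anti-B7-1 fluorescence of CD8+ cells relative to row control; 100% = QL9-loaded vesicles with DMSO vehicle in the same plate row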). To be noted: 2C mouse CD8+ T cells, at 7 µM, stronger effect = lower value; double positive events: measured here: CD8+/vesicle+ event percentage.
In test [7] the target is Integrin beta-1 (Homo sapiens) + Integrin alpha-4 (Homo sapiens) (UniProt P13612+P05556). Nature of the test: inhibition of HUTS-21 binding to VLA-4, pilot screen, VLA-4 allosteric modulator project, U937 cells, HUTS-21 mAb, flow cytometry, validation set (AID 2674;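 active = inhibition above 50%, about 3 SD of the validation set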;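 note: antibody binding induced by the VLA-4 ligand LDV present at three times its Kd; 0% = LDV ligand with antibody and no compound and 100% = antibody without LDV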). To be noted: HUTS-21 LIBS mAb binding, at 6.7 µM, stronger effect = higher value, binding induced by LDV ligand.
Integrin beta-1 (Homo sapiens) + Integrin alpha-4 (Homo sapiens), sequence (P05556 whole entry, looked up): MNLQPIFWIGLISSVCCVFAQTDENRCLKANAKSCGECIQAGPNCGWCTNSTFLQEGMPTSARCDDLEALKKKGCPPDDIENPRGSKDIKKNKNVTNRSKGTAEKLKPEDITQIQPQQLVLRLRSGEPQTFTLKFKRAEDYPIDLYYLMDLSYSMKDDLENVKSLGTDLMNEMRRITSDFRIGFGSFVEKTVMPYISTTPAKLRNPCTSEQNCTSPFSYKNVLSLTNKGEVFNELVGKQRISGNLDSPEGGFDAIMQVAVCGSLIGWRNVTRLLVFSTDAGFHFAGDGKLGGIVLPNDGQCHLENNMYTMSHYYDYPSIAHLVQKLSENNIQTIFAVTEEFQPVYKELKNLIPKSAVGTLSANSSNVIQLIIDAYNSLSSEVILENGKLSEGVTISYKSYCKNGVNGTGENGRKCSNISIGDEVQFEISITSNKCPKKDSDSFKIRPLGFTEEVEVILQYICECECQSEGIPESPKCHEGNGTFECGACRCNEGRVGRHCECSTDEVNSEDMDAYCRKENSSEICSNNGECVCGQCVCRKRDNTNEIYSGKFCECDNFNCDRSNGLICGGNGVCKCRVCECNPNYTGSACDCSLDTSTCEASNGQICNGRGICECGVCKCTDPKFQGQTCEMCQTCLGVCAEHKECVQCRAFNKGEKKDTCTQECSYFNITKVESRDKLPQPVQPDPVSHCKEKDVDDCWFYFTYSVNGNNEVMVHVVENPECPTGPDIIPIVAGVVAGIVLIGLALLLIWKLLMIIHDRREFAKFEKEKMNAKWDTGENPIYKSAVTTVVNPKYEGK
Integrin beta-1 (Homo sapiens) + Integrin alpha-4 (Homo sapiens), sequence (P13612 whole entry, looked up): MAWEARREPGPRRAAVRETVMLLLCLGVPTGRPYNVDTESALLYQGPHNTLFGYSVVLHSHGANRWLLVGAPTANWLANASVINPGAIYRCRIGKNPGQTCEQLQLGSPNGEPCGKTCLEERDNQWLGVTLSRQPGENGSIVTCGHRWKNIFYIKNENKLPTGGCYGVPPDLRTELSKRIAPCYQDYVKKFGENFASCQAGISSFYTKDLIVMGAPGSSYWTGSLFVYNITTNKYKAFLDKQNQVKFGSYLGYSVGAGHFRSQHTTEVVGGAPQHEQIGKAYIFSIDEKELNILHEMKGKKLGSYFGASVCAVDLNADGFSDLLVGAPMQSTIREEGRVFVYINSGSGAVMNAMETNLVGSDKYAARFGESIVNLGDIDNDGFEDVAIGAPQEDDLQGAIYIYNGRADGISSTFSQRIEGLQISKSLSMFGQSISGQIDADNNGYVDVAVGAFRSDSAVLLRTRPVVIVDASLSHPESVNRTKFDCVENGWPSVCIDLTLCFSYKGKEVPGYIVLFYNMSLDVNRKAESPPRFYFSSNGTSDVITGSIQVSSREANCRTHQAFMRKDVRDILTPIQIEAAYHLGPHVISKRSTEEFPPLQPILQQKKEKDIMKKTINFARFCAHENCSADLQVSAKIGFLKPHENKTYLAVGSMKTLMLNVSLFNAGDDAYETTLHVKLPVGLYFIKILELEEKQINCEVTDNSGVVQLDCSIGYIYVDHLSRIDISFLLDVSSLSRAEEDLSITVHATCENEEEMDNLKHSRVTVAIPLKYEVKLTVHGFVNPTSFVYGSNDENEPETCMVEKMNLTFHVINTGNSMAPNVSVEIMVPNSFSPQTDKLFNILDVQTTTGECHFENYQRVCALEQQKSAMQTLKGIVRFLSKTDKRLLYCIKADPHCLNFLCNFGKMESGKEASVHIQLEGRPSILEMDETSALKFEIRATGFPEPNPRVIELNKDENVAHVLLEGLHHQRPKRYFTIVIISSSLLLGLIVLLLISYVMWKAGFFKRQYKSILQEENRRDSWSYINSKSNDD
Test [8] is described as follows: superoxide lowering in aged yeast cells, pilot screen, validation compound set (AID 2706;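 active = superoxide response below 65% of plate, a cut near 3 SD across the whole screen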;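 note: yeast exposed to compound for one week at 30 degrees C before staining; 100% = mean of all compound wells on the same plate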). As to conditions: S. cerevisiae aging, superoxide DHE fluorescence; at 10 µM; stronger effect = lower value.
Test [9] addresses Beta-adrenergic receptor kinase 1 (Homo sapiens) (UniProt P25098). Nature of the test: GRK2 binders displacing RNA aptamer, biochemical, validation, human GRK2, bead flow cytometry (AID 488806;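 active = aptamer binding inhibition above 30%, about 3 SD of noise from non-fluorescent compounds; inactive = inhibition at or below 30%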). To be noted: bead-bound GRK2, FAM-aptamer displacement, at 10 µM, stronger effect = higher value.
For test [10], the target named is Beta-2 adrenergic receptor (Homo sapiens) (UniProt P07550). Nature of the test: beta2AR agonists driving receptor internalization, pilot screen, cell-based, FAP fluorogen, flow cytometry, validation set (AID 504459;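 active = percent response above 42, roughly 3 SD of non-fluorescent test compounds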;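 note: agonist-driven loss of surface beta2AR via internalization measured by FAP dye flow cytometry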). To be noted: Am2.2-beta2AR cells, FAP surface receptor flow cytometry; at 10 µM; stronger effect = higher value.
Beta-2 adrenergic receptor (Homo sapiens), sequence (P07550 whole entry, looked up): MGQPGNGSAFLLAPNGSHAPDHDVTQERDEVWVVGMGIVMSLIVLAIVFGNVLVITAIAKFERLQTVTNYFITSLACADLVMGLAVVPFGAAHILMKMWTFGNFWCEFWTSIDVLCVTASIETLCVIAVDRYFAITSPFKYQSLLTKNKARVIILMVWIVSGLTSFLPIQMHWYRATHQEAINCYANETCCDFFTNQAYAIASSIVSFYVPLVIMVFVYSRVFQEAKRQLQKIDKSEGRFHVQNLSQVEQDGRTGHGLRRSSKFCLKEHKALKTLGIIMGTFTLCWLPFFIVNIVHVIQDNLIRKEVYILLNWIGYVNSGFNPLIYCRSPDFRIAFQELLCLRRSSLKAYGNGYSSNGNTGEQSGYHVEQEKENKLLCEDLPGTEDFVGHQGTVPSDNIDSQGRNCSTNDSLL
For test [11], the target named is AP-2 complex subunit beta (Homo sapiens) (UniProt P63010). The test can be described thus: inhibitors of arrestin peptide binding to AP2, pilot screen, biochemical, validation set, GST-AP2 beads, flow cytometry (AID 504541;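 active = inhibition above 54%, about 3 SD of non-fluorescent compounds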;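 note: AP2 carries R879A mutation and is captured from E. coli lysate; bead-bound FITC arrestin peptide fluorescence measuring arrestin peptide binding to AP2; 0% = DMSO wells and 100% = excess unlabeled arrestin peptide control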). To be noted: FITC arrestin peptide, at 10 µM, stronger effect = higher value, AP2 beta2 appendage fragment, R879A mutant.
AP-2 complex subunit beta (Homo sapiens), sequence (P63010 whole entry, looked up, the tested form may be a part, one chain of several): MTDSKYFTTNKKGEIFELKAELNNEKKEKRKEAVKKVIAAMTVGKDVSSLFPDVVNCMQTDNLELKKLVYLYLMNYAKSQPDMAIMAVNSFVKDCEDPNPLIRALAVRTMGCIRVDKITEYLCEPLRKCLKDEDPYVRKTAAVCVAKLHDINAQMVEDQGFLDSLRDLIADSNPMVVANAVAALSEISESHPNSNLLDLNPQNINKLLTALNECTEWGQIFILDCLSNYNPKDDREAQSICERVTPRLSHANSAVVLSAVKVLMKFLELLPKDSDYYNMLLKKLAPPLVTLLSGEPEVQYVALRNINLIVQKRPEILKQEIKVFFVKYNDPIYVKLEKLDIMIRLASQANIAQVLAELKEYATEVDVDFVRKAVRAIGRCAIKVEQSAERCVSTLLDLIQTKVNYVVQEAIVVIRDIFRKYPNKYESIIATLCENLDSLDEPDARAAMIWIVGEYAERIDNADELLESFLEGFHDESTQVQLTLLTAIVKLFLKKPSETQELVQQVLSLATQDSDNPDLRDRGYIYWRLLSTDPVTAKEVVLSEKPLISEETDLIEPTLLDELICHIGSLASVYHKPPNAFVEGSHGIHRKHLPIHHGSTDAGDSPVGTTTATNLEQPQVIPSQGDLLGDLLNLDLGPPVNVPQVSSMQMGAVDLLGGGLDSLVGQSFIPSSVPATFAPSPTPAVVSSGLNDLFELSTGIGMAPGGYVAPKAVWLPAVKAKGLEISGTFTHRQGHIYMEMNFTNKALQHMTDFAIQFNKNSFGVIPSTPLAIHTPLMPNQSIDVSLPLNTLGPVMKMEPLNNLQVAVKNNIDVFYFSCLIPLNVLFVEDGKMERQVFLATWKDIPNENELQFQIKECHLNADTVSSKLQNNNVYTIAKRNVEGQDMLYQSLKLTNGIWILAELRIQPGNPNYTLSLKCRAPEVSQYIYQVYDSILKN
Test [12] in a line: yeast V-ATPase proton transport modulators, S. cerevisiae, pHLuorin, HTS validation (AID 504600; in the data active = response above about 15%;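 note: plate controls were DMSO for no effect and reference compound for full effect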). To be noted: S. cerevisiae pHLuorin cytosolic pH, at 10 µM, stronger effect = higher value.
Test [13] relates to anti-desmoglein-3 scFv antibody binding to human DSG3. Nature of the test: inhibitors of anti-DSG3 scFv binding to DSG3, pilot screen, biochemical, validation compound set, bead-based, flow cytometry (AID 588368;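 active = binding below the plate cutoff, the plate median minus 3 SD, with a reading above zero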;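 note: signal is the median channel fluorescence of bead-bound GFP antibody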). To be noted: Protein G beads, DSG3-Fc, scFv-GFP binding, at 10 µM, stronger effect = lower value.
The nature of test [14]: inhibitors of fungal efflux pumps CDR1, CDR2, MDR1, pilot screen, validation compound set, multiplex, phenotypic (AID 588506;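 active = efflux inhibition above 0.42, the validation set average plus 4 SD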;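 note: Nile Red retained in cells so higher fluorescence means more efflux inhibition; 0 = negative control wells and 1 = enniatin B 25 µM full block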). As to conditions: S. cerevisiae pump-expressing triplex, Nile Red efflux flow cytometry; at 10 µM; stronger effect = higher value; the pumps come from Candida albicans.
The target of test [15] is ATP-binding cassette sub-family B member 6 (Homo sapiens) (UniProt Q9NP58). Nature of the test: ABCB6 transporter inhibitors, pilot screen, K562-ABCB6 cells, flow cytometry, validation set (AID 588550).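 Note: 0% = DMSO wells and 100% = benzethonium chloride 70 µM positive control.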 As to conditions: K562-ABCB6 porphyrin accumulation, 1 h, at 10 µM, stronger effect = higher value.
ATP-binding cassette sub-family B member 6 (Homo sapiens), sequence (Q9NP58 whole entry, looked up): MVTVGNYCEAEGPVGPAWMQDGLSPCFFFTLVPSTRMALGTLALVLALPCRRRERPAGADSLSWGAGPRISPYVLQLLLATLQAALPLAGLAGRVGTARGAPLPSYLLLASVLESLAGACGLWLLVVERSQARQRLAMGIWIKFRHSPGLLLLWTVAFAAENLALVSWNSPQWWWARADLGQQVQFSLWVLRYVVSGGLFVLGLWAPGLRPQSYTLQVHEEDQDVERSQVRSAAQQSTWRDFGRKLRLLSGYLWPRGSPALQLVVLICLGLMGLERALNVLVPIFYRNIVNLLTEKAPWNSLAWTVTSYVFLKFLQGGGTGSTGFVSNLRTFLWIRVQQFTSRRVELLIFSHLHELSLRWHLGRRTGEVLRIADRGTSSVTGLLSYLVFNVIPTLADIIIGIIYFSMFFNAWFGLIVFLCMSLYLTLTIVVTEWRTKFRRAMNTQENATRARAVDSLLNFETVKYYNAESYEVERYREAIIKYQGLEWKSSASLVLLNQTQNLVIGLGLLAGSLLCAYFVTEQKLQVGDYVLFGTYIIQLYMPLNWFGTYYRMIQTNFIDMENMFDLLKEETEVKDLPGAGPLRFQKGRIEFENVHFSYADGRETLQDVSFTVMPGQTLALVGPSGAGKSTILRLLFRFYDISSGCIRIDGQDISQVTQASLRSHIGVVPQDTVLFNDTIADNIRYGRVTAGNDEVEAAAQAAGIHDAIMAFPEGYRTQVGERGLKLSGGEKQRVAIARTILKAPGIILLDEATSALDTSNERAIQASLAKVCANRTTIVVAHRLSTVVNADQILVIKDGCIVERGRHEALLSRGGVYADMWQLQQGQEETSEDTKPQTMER
Test [16] is described as follows: promoters of myeloid differentiation in arrested cells, primary screen, cell-based, GFP/MAC1 double positive, flow cytometry, validation set (AID 588685;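 active = differentiation response of at least 50%, scaled between solvent and reference control, from cells with both markers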;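 note: compound exposure lasts four days before antibody staining and flow analysis; 0% = DMSO wells and 100% = 5 µM fulvestrant positive control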). To be noted: ER-HoxA9 marrow cells, stronger effect = higher value, normalized: vehicle 0, fulvestrant 100.

Beta-adrenergic receptor kinase 1 (Homo sapiens), sequence (P25098 whole entry, looked up): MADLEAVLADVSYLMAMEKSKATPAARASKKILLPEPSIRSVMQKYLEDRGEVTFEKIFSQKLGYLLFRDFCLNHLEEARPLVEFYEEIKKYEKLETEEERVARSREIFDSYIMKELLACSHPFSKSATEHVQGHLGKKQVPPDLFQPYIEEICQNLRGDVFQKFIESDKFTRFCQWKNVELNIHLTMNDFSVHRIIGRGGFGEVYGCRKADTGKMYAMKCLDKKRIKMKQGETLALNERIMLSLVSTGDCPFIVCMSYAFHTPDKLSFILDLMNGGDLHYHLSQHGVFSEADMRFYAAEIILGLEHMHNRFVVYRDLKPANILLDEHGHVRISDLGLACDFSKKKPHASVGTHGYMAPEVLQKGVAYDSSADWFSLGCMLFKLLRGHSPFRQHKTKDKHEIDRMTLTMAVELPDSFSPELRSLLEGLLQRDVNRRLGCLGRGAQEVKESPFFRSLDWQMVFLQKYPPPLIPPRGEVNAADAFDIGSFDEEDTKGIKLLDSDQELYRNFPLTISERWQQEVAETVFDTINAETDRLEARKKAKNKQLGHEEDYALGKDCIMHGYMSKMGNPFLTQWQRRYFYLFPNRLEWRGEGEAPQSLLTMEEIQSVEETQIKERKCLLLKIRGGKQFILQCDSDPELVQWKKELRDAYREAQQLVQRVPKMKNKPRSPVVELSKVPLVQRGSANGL

In the case of `CC(=O)c1c[nH]c2ccc(C)cc2c1=O`, in test [1], the percent of DMSO control GFP was 97.4% (inactive). Besides, the figures for the GFP response vs DMSO in test [2] and in test [4] were 99.6% (inactive) and 114% (inactive), respectively. The percent response of DMSO control in test [3] is 97.7% (inactive). For the same compound, the GFP response, % of DMSO in test [5] is 94.9% (inactive). In [6], this compound yielded a double positive events of 60.8%. Further, the vesicle binding response in test [6] was 228% (inactive). Further, the values for the inhibition in test [7], in [11] and in test [15] were -85.1% (inactive), 34.1% (inactive) and 1% (inactive), respectively. Moreover, the superoxide response (% of plate) in [8] was 104% (inactive). For the same compound, in test [9], the aptamer binding inhibition is 0% (inactive). Also, the response was -3.59% (inactive) in [10] and -1.39% (inactive) in test [12]. Besides, the binding (% of control) in test [13] was 101% (inactive). The efflux inhibition (fraction of control) in test [14] was -0.31 (inactive). For the same compound, the differentiation response in [16] is -18.4% (inactive).
Take `Cc1cc(C)c(NC(=O)NC(=O)C(Cl)(Cl)Cl)c(C)c1`: the percent of DMSO control GFP in test [1] is 103% (inactive). The GFP response vs DMSO is 97.2% (inactive) in [2] and 90.7% (inactive) in test [4]. Moreover, the percent response of DMSO control in test [3] was 101% (inactive). Further, in test [5], the GFP response, % of DMSO is 94.2% (inactive). Besides, the double positive events in [6] is 62.2%. Moreover, the vesicle binding response in [6] is 464% (inactive). Besides, the inhibition in test [7] was 13% (inactive); in test [11], -8.2% (inactive); in [15], -19% (inactive). Besides, the superoxide response (% of plate) in test [8] was 97.8% (inactive). Also, the aptamer binding inhibition in [9] is 4% (inactive). Also, the response in test [10] is -6.36% (inactive); in test [12] it was 13.6% (inactive). The binding (% of control) in [13] is 96.9% (inactive). Moreover, the efflux inhibition (fraction of control) in test [14] is -0.04 (inactive). Besides, the differentiation response in [16] was 0.24% (inactive).
`COCC(C)NC(=O)c1ccc(CN2CCc3ccccc3C2)cc1` (stereo not given): the percent of DMSO control GFP in test [1] is 97.3% (inactive). The GFP response vs DMSO was 108% (inactive) in test [2] and 120% (inactive) in test [4]. Moreover, the percent response of DMSO control in test [3] was 103% (inactive). Moreover, the GFP response, % of DMSO in test [5] is 92.6% (inactive). In addition, the double positive events in test [6] amounted to 60.9%. The vesicle binding response in [6] is 257% (inactive). Further, the inhibition was -12.7% (inactive) in test [7], 53.4% (inactive) in test [11] and 2% (inactive) in [15]. For the same compound, the superoxide response (% of plate) in test [8] was 103% (inactive). Besides, the aptamer binding inhibition in [9] is -9% (inactive). Moreover, the response in [10] is -5.78% (inactive); in test [12], -6.18% (inactive). In test [13], the binding (% of control) is 195% (inactive). Further, the efflux inhibition (fraction of control) in [14] is -0.1 (inactive). For the same compound, the differentiation response in test [16] is 16.8% (inactive).
As to `C[C@H]1O[C@@H](O[C@H]2[C@@H](O)C[C@H](O[C@H]3[C@@H](O)C[C@H](O[C@H]4CC[C@@]5(C)[C@H](CC[C@@H]6[C@@H]5C[C@@H](O)[C@]5(C)[C@@H](C7=CC(=O)OC7)CC[C@]65O)C4)O[C@@H]3C)O[C@@H]2C)C[C@H](O)[C@@H]1O`, the percent of DMSO control GFP in test [1] was 100% (inactive). Besides, the GFP response vs DMSO was 105% (inactive) in [2] and 93.7% (inactive) in test [4]. For the same compound, the percent response of DMSO control in [3] was 95.5% (inactive). In [5], the GFP response, % of DMSO was 93.7% (inactive). This compound registered a double positive events in test [6] of 62.7%. Also, the vesicle binding response in [6] is 151% (inactive). Besides, the inhibition in test [7] is 11% (inactive); in test [11], -11.4% (inactive); in test [15] it was -10% (inactive). For the same compound, the superoxide response (% of plate) in test [8] is 90.7% (inactive). In addition, the aptamer binding inhibition in [9] is -2% (inactive). For the same compound, the response was 12.4% (inactive) in test [10] and 1.64% (inactive) in [12]. Further, the binding (% of control) in test [13] was 103% (inactive). In [14], the efflux inhibition (fraction of control) was -0.07 (inactive). Further, the differentiation response in test [16] was 5.67% (inactive).
Consider `COC(=O)C1=C(C)N(C)C(=S)NC1c1ccc(Cl)cc1` (stereo not given), for which the percent of DMSO control GFP in [1] is 99.8% (inactive). For the same compound, the GFP response vs DMSO is 95.6% (inactive) in test [2] and 98% (inactive) in test [4]. In test [3], the percent response of DMSO control was 98.6% (inactive). The GFP response, % of DMSO in test [5] is 88.8% (inactive). In test [6], this compound returned a double positive events of 63%. Moreover, the vesicle binding response in [6] was 138% (inactive). In addition, the results for the inhibition in [7], in [11] and in test [15] were -2.43% (inactive), 0.15% (inactive) and 7% (inactive), respectively. Moreover, the superoxide response (% of plate) in test [8] is 99.9% (inactive). For the same compound, the aptamer binding inhibition in [9] was 3% (inactive). Also, the response in [10] is -27.7% (inactive); in [12], 0.83% (inactive). Besides, in test [13], the binding (% of control) is 97.9% (inactive). The efflux inhibition (fraction of control) in [14] was -0.04 (inactive). In addition, the differentiation response in test [16] was -10.4% (inactive).
